Screening results (PubChem BioAssay)
An excerpt weighted towards active compounds, which were near 13% of everything screened.
Pf growth 96h – inhibits malaria parasite growth, 96 h; 6.9% of 320,000 active; Potency, µM (highest dose often 28.7 µM), usual class: inhibitors; P. falciparum luciferase reporter growth, 96 h; AID 504834
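Parasite growth measured via integrated firefly luciferase reporter in P. falciparum. Infected erythrocytes at 2% hematocrit, 0.05% parasitemia final were treated 96 hours at 37 C under 5% CO2, and luminescence was read.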
HCMV antiviral – blocks human cytomegalovirus replication; HFF cells, HCMV-luciferase reporter, 72 h; hits give low values; activity change, negative = inhibition, % at 57.5 µM; 4.5% of 410,000 active; in the data active = activity change below about -60%; inconclusive = no clear call, values can overlap the other calls; inactive = above about -39%
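Human foreskin fibroblasts infected with luciferase-reporter HCMV at MOI 1 PFU/cell, compounds at two doses. Luciferase measured 72 h post infection; normalized to buffer-only basal and Salinomycin (10uM) controls.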
HCV inhibitor – inhibitors of hepatitis C virus infection; Potency, µM (titrated, usually from 41.8 µM), usual class: inhibitors; Huh7.5.1 HCVcc-Cre infection, luciferase reporter, 44 h; 3.4% of 340,000 active
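Luciferase read-out (15 sec integration) after a 15 min room-temperature substrate step quantifies HCVcc-Cre infection. Cells, 1,000 per well, had compound added 4 h post-plating, then virus at ~0.5 moi, and were cultured 44 h.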
Pf growth 48h – inhibits P. falciparum growth in the first generation, 48 h; 5.9% of 310,000 active; P. falciparum luciferase growth in erythrocytes, 48 h; AID 504832; Potency, µM (top dose mostly 28.7 µM), most hits filed as inhibitors
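Erythrocytes infected with P. falciparum carrying an integrated firefly luciferase reporter (2% hematocrit, 0.1% parasitemia final) were exposed to compounds in RPMI 1640 with 0.5% Albumax at 37 C, 5% CO2. Growth inhibition was scored as reduced luminescence.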
Each line names hits and unclear results; the compound was inactive in the other large screens; ! = a repeat was not active. Unless noted, calls come from the whole dose curve; as a rule, active = well fitted inhibition curve with a large enough effect; inconclusive = small, poorly fitted or top-dose-only effect, or another doubt; inactive = no such curve, though single readings can be large or run the other way.

COc1ccc(-c2cc3nc(C)cc(NCCO)n3n2)cc1	Pf growth 96h 4.7µM
O=[N+]([O-])c1cccc(-c2cc(-c3cc(Br)ccc3O)[nH]n2)c1	Pf growth 96h 8.3µM, HCMV antiviral inconclusive, HCV inhibitor 10µM, Pf growth 48h 4.7µM
CCCS(=O)(=O)NC(=O)C1(C)CCCN(C(=O)CCc2ccccc2)C1 (stereo unspecified)	HCMV antiviral -65 (no result: Pf growth 96h, HCV inhibitor, Pf growth 48h)
COc1ccc(C2=Nc3ccccc3NC(=O)C2N(C(=O)c2ccnc3ccccc23)c2ccccc2)cc1 (stereo unspecified)	HCMV antiviral -82 (no result: Pf growth 96h, HCV inhibitor, Pf growth 48h)
O=C(c1cccc(S(=O)(=O)N2CCCC2)c1)c1cccc(S(=O)(=O)N2CCCC2)c1	HCMV antiviral -74, HCV inhibitor inconclusive, Pf growth 48h inconclusive
CCN1CCC(CNCc2cn(-c3ccc(OC)cc3)nc2-c2ccccc2Cl)C1 (stereo unspecified)	Pf growth 96h inconclusive, HCMV antiviral -70.8, HCV inhibitor 11.2µM, Pf growth 48h 2.08µM
COC(=O)c1ccccc1NC(=O)CNC(=O)c1ccc(OC)cc1	Pf growth 96h inconclusive, HCMV antiviral active
COc1cccc(-c2ccc(NC(=O)C3CCCN(Cc4cnn(C(C)C)c4)C3)cc2)c1 (stereo unspecified)	HCMV antiviral -108, HCV inhibitor 11µM, Pf growth 48h inconclusive
CCOc1ccc(-n2ccnc(SCC(=O)NCc3cccc(OC)c3)c2=O)cc1	HCV inhibitor inconclusive, Pf growth 48h inconclusive
Cc1ccc(S(=O)(=O)NC(=O)C2(C)CCN2C(=O)c2cccc(F)c2)nc1 (stereo unspecified)	none (no result: Pf growth 96h, HCV inhibitor, Pf growth 48h)
COc1ccc(S(=O)(=O)NCc2ccc3c(c2)CCN3C(C)=O)cc1OC	none (no result: Pf growth 96h, HCV inhibitor, Pf growth 48h)
c1ccc(-c2cc3ccccc3[nH]2)cc1	HCMV antiviral -65, HCV inhibitor inconclusive
O=C(CCCn1c(=O)c2ccccc2n(Cc2cccc(F)c2)c1=O)NC1CCN(Cc2ccccc2)CC1	Pf growth 96h inconclusive, Pf growth 48h 6.6µM (no result: HCV inhibitor)
CN(C)c1nnnn1Cc1ccccc1	none
COc1ccc(NC(=O)c2ccc3c(=O)n4nc(Nc5cccc(Cl)c5C)sc4nc3c2)cc1	none (no result: Pf growth 96h, HCV inhibitor, Pf growth 48h)
Brc1ccc(CSc2ccc3nnc(-c4ccccn4)n3n2)cc1	Pf growth 96h 2.9µM, Pf growth 48h 2.6µM
CCOc1ccc(/C=N/NC(=O)C2CC2)c(OCC)c1	HCV inhibitor 4.47µM
CN(C)S(=O)(=O)c1ccc2c(c1)N(CC(=O)N1CCN(c3cccc(Cl)c3)CC1)CCS2	none (no result: Pf growth 96h, HCV inhibitor, Pf growth 48h)
CCOC(=O)CCNC(=O)C1=CN2CCN(Cc3c(C)noc3C)C(=O)N=C2O1	none (no result: Pf growth 96h, HCV inhibitor, Pf growth 48h)
Oc1ccc(Br)cc1-c1cc(-c2ccccc2)n[nH]1	Pf growth 96h 3.3µM, HCV inhibitor inconclusive, Pf growth 48h 5.2µM
COc1ccc(Nc2ncnc3sccc23)cc1	none
COc1ccc(Cn2c(=O)c3oc4ccccc4c3n(Cc3cccc(C)c3)c2=O)cc1	none (no result: Pf growth 96h, HCV inhibitor, Pf growth 48h)
O=C(Nc1cccc(-c2nc3cc(Cl)ccc3o2)c1)c1cc([N+](=O)[O-])ccc1N1CCOCC1	HCMV antiviral -63 (no result: Pf growth 96h, HCV inhibitor, Pf growth 48h)
COc1ccc2oc(-c3ccc(NC(=O)c4ccc(N5CCOCC5)c([N+](=O)[O-])c4)cc3)nc2c1	Pf growth 96h inconclusive, HCV inhibitor inconclusive, Pf growth 48h 2.3µM
COc1ccc(NC(=O)/C=C/c2cccc(Br)c2)cn1	Pf growth 96h inconclusive, HCV inhibitor inconclusive
CN(Cc1ccccc1)c1nc2c(c(=O)[nH]c(=O)n2C)n1C	none
Cc1ccc(OCCCN2C(=O)C(=O)c3cccc(C)c32)cc1	none
COc1ccc(CNC(=O)c2[nH]c(C(F)(F)F)nc2-c2ccccc2)cc1OC	none (no result: Pf growth 96h, HCV inhibitor, Pf growth 48h)
Cc1cccc(OCCSc2nc3ccccc3n2CC(=O)N2CCOCC2)c1C	none (no result: Pf growth 96h, HCV inhibitor, Pf growth 48h)
CCOC(=O)N1CCN(C(=O)CSCC(=O)Nc2nc(-c3ccc(C)cc3)cs2)CC1	Pf growth 96h inconclusive, HCV inhibitor 11µM, Pf growth 48h inconclusive
CC(=O)NC1CSCC1OC(C)=O (stereo unspecified)	Pf growth 96h 9.28µM
N#CC1=C(N)C(C#N)(C#N)C(c2cccnc2)C2COCC=C12 (stereo unspecified)	none (no result: Pf growth 96h)
Cc1c(Cl)cccc1NC(=O)c1ccc2c(c1)CCN2S(=O)(=O)c1ccccc1	none (no result: Pf growth 96h, HCV inhibitor, Pf growth 48h)
CCCCCOc1ccc(C(=O)N(Cc2ccccc2)C2CCS(=O)(=O)C2)cc1 (stereo unspecified)	none (no result: Pf growth 96h, HCV inhibitor, Pf growth 48h)
Cc1ccc(S(=O)(=O)Nc2ccc(O)c3cccnc23)cc1	Pf growth 96h 9.3µM, Pf growth 48h 6.6µM
Fc1ccc(Nc2c(-c3c[nH]c4ccccc34)nc3ccccn23)cc1	none (no result: Pf growth 96h, HCV inhibitor, Pf growth 48h)
CCOc1ccccc1C(=O)OCC(=O)Nc1cccc(S(=O)(=O)N2CCCC2)c1	none (no result: Pf growth 96h, Pf growth 48h)
Cc1cccc(CS(=O)(=O)Cc2ccc(C(=O)NCc3ccc(F)cc3)o2)c1	none (no result: Pf growth 96h, HCV inhibitor, Pf growth 48h)
Cc1ccc(NC(=O)Cn2cc(S(=O)(=O)NC(C)C)c(S(=O)(=O)NC(C)C)c2)cc1Cl	none (no result: Pf growth 96h, HCV inhibitor, Pf growth 48h)
Cc1cccc(N2C(N)=NC(N)=NC23CCCCC3)c1	Pf growth 96h inconclusive, Pf growth 48h 2.1µM
CCOC(=O)C1CCN(c2cc3c(cc2NC(=O)c2ccc(F)cc2)n(C)c(=O)n3C)CC1	HCV inhibitor inconclusive, Pf growth 48h 12µM
O=C(NCCN1CCOCC1)c1ccc(Cl)c(Cl)c1	Pf growth 48h inconclusive
CCOC(=O)[C@H]1[C@H]2COc3cc(OC)ccc3[C@@H]2N2C(=O)c3ccc(C)cc3NC(=O)[C@@]12C	Pf growth 96h inconclusive, Pf growth 48h inconclusive
Cc1cccc(OCC(=O)Nc2ccc(N3CCN(C(=O)c4ccco4)CC3)cc2)c1	HCMV antiviral -68, HCV inhibitor inconclusive, Pf growth 48h 9.3µM
